Experimental data as given in PubChem BioAssay (NCI).
About 83,000 compounds went through this panel and 20% of them were active in at least one assay; those are over-represented in the sample as a whole.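 48-hour exposure, single concentration, 96-well plates; percent growth endpoint where 0 means no net growth. Active: below 10.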 Unmarked numbers belong to inactive results. The source made the active and inactive calls.

How the values were obtained:
Experiment in all cases: NCI-60 one-dose screen, 48 h (100 = growth as untreated, 0 = no growth, -100 = all killed)
Conditions in all cases: 10 µM unless noted
SK-MEL-2 melanoma = tested on: SK-MEL-2 melanoma
EKVX NSCLC = tested on: EKVX NSCLC
SN12C renal = tested on: SN12C renal
UO-31 renal = tested on: UO-31 renal
TK-10 renal = tested on: TK-10 renal
ACHN renal = tested on: ACHN renal
CAKI-1 renal = tested on: CAKI-1 renal
A498 renal = tested on: A498 renal
CCRF-CEM leukemia = tested on: CCRF-CEM leukemia
MOLT-4 leukemia = tested on: MOLT-4 leukemia
SR leukemia = tested on: SR leukemia
RPMI-8226 leukemia = tested on: RPMI-8226 leukemia
OVCAR-8 ovarian = tested on: OVCAR-8 ovarian
OVCAR-5 ovarian = tested on: OVCAR-5 ovarian
OVCAR-4 ovarian = tested on: OVCAR-4 ovarian
SK-OV-3 ovarian = tested on: SK-OV-3 ovarian
IGROV1 ovarian = tested on: IGROV1 ovarian
OVCAR-3 ovarian = tested on: OVCAR-3 ovarian
HS 578T breast = tested on: HS 578T breast
NCI/ADR-RES ovarian = tested on: NCI/ADR-RES ovarian

Structure (SMILES)	growth (SK-MEL-2 melanoma) [%]	growth (EKVX NSCLC) [%]	growth (SN12C renal) [%]	growth (UO-31 renal)	growth (TK-10 renal) [%]	growth (ACHN renal)	growth (CAKI-1 renal)	growth (A498 renal) [%]	growth (CCRF-CEM leukemia)	growth (MOLT-4 leukemia)	growth (SR leukemia)	growth (RPMI-8226 leukemia)	growth (OVCAR-8 ovarian)	growth (OVCAR-5 ovarian)	growth (OVCAR-4 ovarian)	growth (SK-OV-3 ovarian) [%]	growth (IGROV1 ovarian)	growth (OVCAR-3 ovarian)	growth (HS 578T breast) [%]	growth (NCI/ADR-RES ovarian) [%]
Cc1ccccc1C(c1ccccc1)c1ccccc1C	101	96.3	96.8	79.2%	100	94.2%	87.6%	83.6	83.3%	93.5%	104%	89.5%	89.8%	85%	108%	75.1	92.2%	104%	106	104
Cc1ccccc1-c1cc(Cc2ccc(F)cc2)c(=O)[nH]n1	122	81.8	148	70.5%	122	105%	54.4%	117	-50.9% (active)	58.1%	-21.2% (active)	50.9%	90.4%	106%	103%	98.2	97.4%	104%	99.9	102
O=C(O)c1cn(C2CC2)c2cc(N3CCN(C(=O)C[n+]4cccc5ccccc54)CC3)c(F)cc2c1=O	72.5	102	33.1	67.1%	100	61%	81.3%	99.4	-37.5% (active)	5.51% (active)	15.6%	61.1%	74.1%	100%	54.5%	106	92.7%	51.1%	84.9	93.8
COc1cc(NCCCN(CC(C)C)C2CCCC2)c2ncccc2c1	100	89.9	61.9	51%	93.6	41.7%	76%	37.1	54.1%	71%	16.8%	35.5%	59.2%	96.3%	22.5%	84.6	50.6%	52.6%		
COc1ccc(C2=NN(C(C)=O)C(c3cn(Cc4ccc(Cl)cc4)c4ccccc34)C2)cc1 (stereo unspecified)	91.1	58.4	72.2	53.4%	82.9	74.5%	52.2%	72.9	70.7%	67.8%	66.2%	50%	78.3%	79.6%	70.1%	90.1	77.5%	78.1%	75.9	75
COc1cc(NCC(C)(O)CN(CC(C)C)CC(C)C)c2nc(C)ccc2c1 (stereo unspecified)	96.8	91.5	81	54.5%	119	79%	67.7%	56.5	85.4%	80.7%	87.7%	68.6%	86.9%	89.5%	23.2%	98.6	73.4%	24.8%	83.9	79.6
CN1CCN(CCCOc2ccc3ncnc(Nc4ccc(Oc5cccc(C(F)(F)F)c5)c(Cl)c4)c3c2)CC1	40.3	36.6	27.1	20.1%	19.3	-37.5% (active)	0.55% (active)	63.1	-9.94% (active)	3.44% (active)	4.03% (active)	-21.6% (active)	24.6%	5.84% (active)	2.72% (active)	21.4	-53.7% (active)	30.2%	26.8	34.8
COc1ccc(C2CC(c3cccc(Nc4ccncc4)c3)=NN2c2ccccc2)cc1 (stereo unspecified)	71.7	87.2	80.6	64.3%	68.7	69.2%	51.5%	78	30.7%	10.7%	2.73% (active)	-6.86% (active)	20.5%	79.7%	51.8%	67.7	43.7%	61.3%	68.5	69.9
COc1ccc(-c2nc(SCC(C)C)nc(N/N=C(/C)c3ccc(OC)c(OC)c3)c2C#N)cc1	103	89.5	76.1	54.4%	101	90.5%	86%	67.9	70.3%	55.3%	70.9%	71.3%	93.4%	81.7%	86.3%	93.3	78.8%	79.7%	76	
O=c1[nH]nc(-c2ccc(Br)cc2)cc1Cc1ccc(O)cc1	107	51.7	90.5	77.3%	139	105%	98.1%	103	-9.56% (active)	17.9%	-29.1% (active)	53.8%	92.7%	106%	97.6%	92.9	82.4%	92.4%	64.1	
COc1ccc(C2CC(c3cccc(Nc4ccncc4)c3)=NN2c2ccc(Cl)cc2)cc1 (stereo unspecified)	80.4	83.8	63.7	47.6%	59.1	46.7%	24.5%	70.1	4.44% (active)	-7.16% (active)	1.94% (active)	0.0835% (active)	-23.4% (active)	74.1%	37.7%	63.9	23%	39.6%	60.7	62.3
CN1CCN(c2ccc(NC3=C(Cl)C(=O)c4ncccc4C3=O)cc2C#N)CC1	78.8	36.4	25.5	-34.9% (active)	85.4	-96.1% (active)	0.744% (active)	79.7	-19.9% (active)	-10.8% (active)	3.52% (active)	37.7%	26.8%	73.5%	-97.7% (active)	86.3	-29.1% (active)	-63.7% (active)	61.4	73.1
O=C(N/N=C/c1cccnc1)c1ccccc1Nc1cccc(C(F)(F)F)c1	101	89.2	159	76.4%	97.2	100%	79.6%	75.6	-52.4% (active)	62.7%	-15.3% (active)	71.1%	83.1%	96.4%	70.3%	80.3	91.4%	75.4%	100	79
Clc1ccc(N2N=C(c3cccc(Nc4ccncc4)c3)CC2c2ccccc2)cc1 (stereo unspecified)	107	82.5	86.1	83.1%	106	94.9%	76.2%	84.5	96.3%	89.4%	51.7%	92.7%	94.5%	90%	88.9%	87.6	92.9%	97.1%	72.7	101
Clc1ccc(C2CC(c3cccc(Nc4ccncc4)c3)=NN2c2ccccc2)cc1 (stereo unspecified)	83.7	89.8	76.6	63.2%	57.4	78.1%	52.6%	84	36.7%	-6.03% (active)	2.19% (active)	1.08% (active)	-7.33% (active)	82.6%	45.5%	81.4	25.9%	64.4%	83.9	78.8
COc1cc(C2CC(c3cccc(Nc4ccncc4)c3)=NN2c2ccccc2)cc(OC)c1OC (stereo unspecified)	83.1	71.2	62.5	53.3%	82.8	65.6%	43.6%	74.9	6.7% (active)	1.73% (active)	2.93% (active)	7.32% (active)	66.6%	89.3%	41.2%	74	55%	56.2%	64.2	66.3
